Rows were chosen to be rich in hits. Some 11% of all compounds tested hit in one or more screens of this group.
AMA1 RON2 block – AMA1-RON2 (P. falciparum) interaction inhibition | AlphaScreen AMA1-biotinylated RON2 peptide binding | Potency, µM (top dose mostly 58.2 µM), for inactives: at the top dose activity change, negative = inhibition, most hits filed as inhibitors | actives 0.2% (n = 360,000);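 further: 0% = vehicle wells and -100% = peptide control; nearly all actives have a fitted effect of over 45% in size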
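AMA1 (3D7) with his tag at 25 nM final met compounds first, then biotinylated RON2 peptide at 25 nM; detection used donor plus acceptor beads, 10 µg/mL apiece, read by AlphaScreen after 30 min at room temperature.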
Pf growth 48h – inhibits P. falciparum growth in the first generation, 48 h | actives 5.9% (n = 310,000) | P. falciparum luciferase growth in erythrocytes, 48 h | AID 504832 | Potency, µM (doses to about 28.7 µM), for inactives: at the highest dose activity change, negative = inhibition, most hits filed as inhibitors
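Erythrocytes infected with P. falciparum carrying an integrated firefly luciferase reporter (2% hematocrit, 0.1% parasitemia final) were exposed to compounds in RPMI 1640 with 0.5% Albumax at 37 C, 5% CO2. Growth inhibition was scored as reduced luminescence.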
HCV inh – inhibitors of hepatitis C virus infection; Huh7.5.1 HCVcc-Cre infection, luciferase reporter, 44 h; Potency, µM (top dose mostly 41.8 µM), for the others: at the top dose activity change, negative = inhibition, usual class: inhibitors; actives 3.4% (n = 340,000)
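Whole-lifecycle infectious HCVcc-Cre system; cells 1,000/well, compound then virus (~0.5 moi) added 4 h after plating, 44 h culture. Luciferase read 15 sec following 15 min substrate incubation, room temp.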
Pf growth 96h – P. falciparum growth inhibition at 96 hour, primary screen for plastid delayed-death inhibitors; Potency, µM (titrated, usually from 28.7 µM), inactives show top-dose activity change, negative = inhibition, actives largely listed as inhibitors; AID 504834; P. falciparum luciferase reporter growth, 96 h; actives 6.9% (n = 320,000)
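P. falciparum expressing integrated firefly luciferase grown in erythrocytes (2% hematocrit, 0.05% parasitemia final) with compounds for 96 hours at 37 C, 5% CO2. Growth inhibition read as loss of luminescence after adding luciferase detection reagent.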
* hit, by the source's call; u = inconclusive; x = no result shown; [ ] = remark or other dose. The call rests on the fitted dose curve; in most records, active means well fitted curve in the direction sought with a large enough effect; inconclusive means small, poorly fitted or top-dose-only effect, or another doubt; inactive means no such curve, though single readings can be large; an effect the other way counts as inactive or inconclusive. Unless noted, on the % scale 0 is the no-effect control and ±100 the full control effect; potency means the concentration at half of the fitted maximal effect.

SMILES	AMA1 RON2 block	Pf growth 48h	HCV inh	Pf growth 96h
Nc1nc(F)cc(N2CCCCCC2)n1	10.7%	5.5%	14.0%	131.7%
CC(C)c1ccc(Nc2nc(CC(=O)O)cs2)cc1	12.3%	272.7%	23.3%	52.3%
OC(COCc1ccccc1)CN1CCCC1 (centres undefined)	0.2%	6.5%	-2.9%	-3.0%
COc1ccc(C(C)=NNC(=O)c2cccc(S(=O)(=O)N3CCCC3)c2)cc1	38.2%	x	-1.7%	x
CC1CCCCC1NC(=O)c1ccc(CSc2nc3ccncc3[nH]2)cc1 (centres undefined)	-3.4%	u	u	5.22µM*
CCN(CC)S(=O)(=O)c1ccc(NC(=O)c2ccc(OCC3CCCO3)cc2)cc1 (centres undefined)	6.3%	9.28µM*	6.31µM*	9.28µM*
Cn1ncc([N+](=O)[O-])c1C(=O)Nc1ccc(-c2nc3ccccc3o2)cc1	-8.0%	6.5%	-25.6%	4.65µM*
COc1ccc(-c2n(Cc3ccccc3)c3ccccc3[n+]2Cc2ccccc2)cc1	-8.2%	0.37µM*	u	u
CCN(c1ccccc1)S(=O)(=O)c1ccc(C(=O)Nc2ncccc2C)cc1	9.1%	u	u	-0.8%
CC(C)c1ccc(NC2CCCN(C(=O)CN3CCCC3=O)C2)cc1 (centres undefined)	-8.6%	-2.3%	16.3%	42.3%
CC[C@@H](C(=O)[C@@H](C)[C@@H](O)[C@H](C)CCc1ccc(C)c(O)c1C(=O)O)[C@H]1O[C@](CC)([C@H]2CC[C@](O)(CC)[C@H](C)O2)C[C@@H]1C	0.0%	0.0928µM*	1.78µM*	u
CCOC(=O)c1c(C)oc2c1c(C=NCC1CCCO1)c(O)c1ccccc12 (centres undefined)	54.3%	u	-8.3%	-6.0%
COc1ccccc1-c1nnc(NC(C)=O)s1	0.0%	196.3%	-17.8%	7.38µM*
CC(=O)N1CCCN(Cc2cn(-c3ccc(C)cc3)nc2-c2cccc(C)c2)CC1	-2.1%	9.28µM*	-16.1%	u
O=[N+]([O-])c1cccc(CN2CC=C(c3ccc(F)cc3)CC2)c1	-24.1%	-5.9%	-16.4%	10.4µM*
CCCCn1c(N)c(S(=O)(=O)c2ccc(C)cc2)c2nc3ccccc3nc21	20.2%	u	u	11.7µM*
Cc1cccc(N(CC(=O)N2CCCCCC2)S(C)(=O)=O)c1	12.2%	11.2%	13.9%	u
COc1cc2c(cc1NC(=O)CSc1ccccc1)oc1ccccc12	-3.9%	36.3%	u	35.1%
NS(=O)(=O)c1cccc(NC(=O)CN2C(=O)C(=O)N(Cc3ccccc3)C2=O)c1	12.1%	x	-5.9%	x
COc1cccc2sc(Nc3nnc(-c4ccccc4Cl)o3)nc12	103.4%	9.28µM*	u	1.31µM*
CN1CC(=O)N/C1=N\C(=O)Nc1ccc2c(c1)N(C)C(=O)CS2	80.1%	x	10.4%	152.7%
COc1ccc(S(N)(=O)=O)cc1C(=O)OCC(=O)N1CC(=O)Nc2ccccc21	1.9%	63.7%	10.5%	4.9%
Cc1ccccc1OCC(=O)N/N=C1\CC(=O)CC(C)(C)C1	99.4%	-12.5%	-4.9%	-25.7%
CCn1nc(C)c(NC(=O)CCCSc2nc(-c3ccco3)cc(C(F)(F)F)n2)c1C	3.2%	u	2µM*	38.4%
CCOc1ccc(C2=CSC3=NCCN23)cc1Cl	7.8%	u	u	u
SMILES	AMA1 RON2 block	Pf growth 48h	HCV inh	Pf growth 96h
O=C(Cn1c2[n+](c3ccc(C(F)(F)F)cc31)CCCCC2)Nc1ccc(Br)cc1	9.6%	10.4µM*	5.6%	10.4µM*
CCc1ccc(N/C(SCc2ccccc2C)=C(/C#N)C(=O)NCc2ccco2)cc1	35.1%	13.1µM*	u	12.7%
OCCC1CN(Cc2cnc(-c3cccc4ccccc34)nc2)CCN1C1CCCCC1 (centres undefined)	-5.5%	u	-6.3%	21.6%
COC(=O)C1=C(c2ccc(-c3ccccc3)c(F)c2)C[C@@H]2CC[C@H]1N2C(=O)NCC1CC1	10.0%	4.65µM*	u	u
Cc1ccc(C)c(NC(=O)CSc2nnc(CSc3nc(C)cc(C)n3)n2Cc2ccco2)c1	-15.4%	u	-29.3%	x
O=C(CSc1nc2ccccc2c(=O)n1Cc1ccco1)c1ccccc1	3.7%	-18.9%	u	-0.1%
Cc1ccc(S(=O)(=O)N(C)c2ccc(C(=O)Nc3cccnc3)cc2)cc1	-2.4%	-17.8%	5.1%	10.4µM*
O=C(COc1cccc(C(F)(F)F)c1)Nc1ccccc1N1CCCCC1	13.2%	10.4µM*	-12.6%	u
